Measurements from PubChem BioAssay (Tox21).
A number with no mark means an inactive call. Where a call stands in place of a potency, no number is given. Active and inactive are the calls of the source. Calls come from the whole dose curve; as a rule, active = well fitted curve in the direction sought with a large enough effect in the repeat runs; inconclusive = weak or mixed curves; inactive = flat fitted curve, though single readings scatter.

Experiment: qHTS assay to test for compound auto fluorescence at 460 nm (blue) in HepG2 cells (AID 720687)
Conditions: autofluorescence 405/460 nm, 1 h; series mostly up to 91.3 µM
From the text: U.S. Tox21 Program National Center for Advancing Translational Sciences [NCATS] NIH Chemical Genomics Center [NCGC] U.S. Environmental Protection Agency [EPA] National Institutes of Environmental Health Sciences [NIEHS] National Toxicology Program [NTP] U.S. Food and Drug Administration [FDA] Tox21 Assay Overview: Compound auto fluorescence often interferes with screening of the compound library against various biological targets and signaling pathways. Some of these compounds may have fluorophoric properties. Such properties may interfere with the assay outputs resulting in false positives and/or negatives. To decrease such complications and ensure the compound activities are relevant in terms of biological response, the Tox21 10K compound library was screened for auto fluorescence. From the fluorophores used as reporter signals in our screening assays, the auto fluorescence equivalencies of compounds against three fluorophores have been evaluated: Triamterene, Fluorescein and Rose Bengal sodium for blue, green and red fluorescence, respectively. The fluorescence intensities were measured using Excitation/Emission wavelengths at 405/460nm, 485/535nm and 540/590nm for blue, green and red labels, respectively. This assay includes the blue fluorescence data.
Tox21 Assay Protocol Summary: 2,000 HepG2 cells in 5 uL of culture medium (MEM containing 10% FBS) per well were dispensed into black wall/clear bottom 1536-well plates using a Multidrop Combi Dispenser (ThermoFisher Scientific, Waltham, MA). The assay plates were incubated overnight at 37 C to allow cell attachment to the well bottom, followed by the transfer of 23 nL compound or DMSO vehicle by a pintool work station (Kalypsys , San Diego, CA). After the assay plates were incubated for 1 hr at 37 C and 5% CO2, fluorescence intensities in the assay plates were measured by an Envision (PerkinElmer, Shelton, CT) plate reader using three labels for measuring blue, green and red fluorescence at […] 460, 535 and 590 nm respectively.
Potency is the fitted concentration of half-maximal effect; tags give direction and shape of the fitted curve or compound fluorescence and quenching.

Structure (SMILES) | Potency | fluorescence, % of fluorescent control
Cc1ccccc1N1C(=O)c2cc(S(N)(=O)=O)c(Cl)cc2NC1C (stereo not given) | inactive | –
CCCCCC=CCC=CCCCCCCCC(=O)OCC | inactive | –
CC(=O)CC(c1ccc([N+](=O)[O-])cc1)c1c(O)c2ccccc2oc1=O (stereo not given) | – | -0.107% [at 18.6 µM]
CC(C)(C)C(=O)O | inactive | –
CCCOCCOCCO | inactive | –
CCCCCCCC/C=C\CCCCCCCC(=O)OC(CO)CO | inactive | –
COC(=O)CC(=O)C(C)(C)C | inactive | –
COc1ccccc1N=Nc1c(S(=O)(=O)O)cc2cc(S(=O)(=O)O)cc(NC(C)=O)c2c1O | inactive | –
O=C(O)C(Cc1cc(I)c(O)c(I)c1)c1ccccc1 (stereo not given) | inactive | –
CCC(C)(C)C1CCC(O)CC1 (stereo not given) | inactive | –
NC(=O)Nc1ccc(Cl)cc1 | inactive | –
COCCOC(=O)C1=C(C)NC(C)=C(C(=O)OC/C=C/c2ccccc2)C1c1cccc([N+](=O)[O-])c1 (stereo not given) | inactive | –
Brc1cc(-c2ccc(Br)c(Br)c2Br)cc(Br)c1Br | inactive | –
Nc1ccc(Cl)cc1[N+](=O)[O-] | inactive | –
CCCOC(=O)c1ccc(C(=O)OCCC)nc1 | inactive | –
CCc1cccc(N(C)C(N)=Nc2cccc3ccccc23)c1 | inactive | –
CN(C)C(=O)Nc1ccc(Oc2ccc(Cl)cc2)cc1 | inactive | –
CCc1c2c(nc3ccc(OC(=O)N4CCC(N5CCCCC5)CC4)cc13)-c1cc3c(c(=O)n1C2)COC(=O)[C@]3(O)CC | 15.8 µM [fluorescent] (active) | –
CCC(C(=O)OCCN(CC)CC)c1ccccc1 (stereo not given) | inactive | –
CC1=CC(=O)CC(C)(C)C1(O)/C=C/C(C)=C\C(=O)O (stereo not given) | inactive | –

Structure (SMILES) | Potency | fluorescence, % of fluorescent control
CN1CCN(CCCN2c3ccccc3Sc3ccc(S(=O)(=O)N(C)C)cc32)CC1 | – | 0.123% [at 18.6 µM]
NC(=O)Nc1ccc(Cl)c(Cl)c1 | inactive | –
CN(C)CCOC1=Cc2ccccc2Sc2ccc(Cl)cc21 | inactive | –
COCCOC | inactive | –
CCCCC1C(=O)N(c2ccccc2)N(c2ccc(O)cc2)C1=O (stereo not given) | – | -0.0848% [at 18.6 µM]
Nc1nc(Cl)nc2c1ncn2[C@@H]1O[C@H](CO)[C@@H](O)[C@@H]1F | inactive | –
C1COCO1 | inactive | –
CCc1nn(CCCN2CCN(c3cccc(Cl)c3)CC2)c(=O)n1CCOc1ccccc1 | inactive | –
CC(C)C(OC(=O)c1ccccc1)C(C)(C)COC(=O)c1ccccc1 (stereo not given) | inactive | –
CCC(C)(O)CCC=C(C)C (stereo not given) | inactive | –
C[Si](NC1CCCCC1)(NC1CCCCC1)NC1CCCCC1 | inactive | –
Cc1cnc(C)c(C)n1 | inactive | –
CC(CCO)CCc1ccccc1 (stereo not given) | inactive | –
CC(=O)Oc1ccc2c(c1)CC[C@@H]1[C@@H]2CC[C@]2(C)[C@@H](O)CC[C@@H]12 | inactive | –
Nc1ccc(C(=O)OCCCOC(=O)c2ccc(N)cc2)cc1 | inactive | –
O=C(O)c1cccc(O)c1 | inactive | –
COc1cc2ncnc(Nc3ccc(F)c(Cl)c3)c2cc1OCCCN1CCOCC1 | inactive | –
CCCCCCOC(=O)CCCCCCCC(=O)OCCCCCC | inactive | –
CC(COc1ccc(C(C)(C)C)cc1)OS(=O)OCCCl (stereo not given) | inactive | –
O=C(NCCCN1CCOCC1)c1ccc(Cl)cc1 | inactive | –
